Laboratory results as given in PubChem BioAssay AID1159580 (chemical genetic matrix, 2015).
About 2,000 (36%) of roughly 5,500 compounds were called active. Inconclusive results (about 18%) are left out. Some of the results follow. Unmarked numbers belong to inactive results. No stated cut-off is given here; in the data, active means normalized growth mostly below about 0.91 (no sharp cut-off); inconclusive means no clear call, values can overlap the other calls; inactive means mostly above about 0.92.

Assay: chemical genetic growth profiling, strain panel (AID 1159580);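 further: tested at 20 µM; growth read once vehicle control cultures reached saturation at 30 °C; 1 = growth at the plate median or of vehicle wells; lower values mean less growth of the strain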
Settings: S. cerevisiae deletion strains, growth OD

Compound: C[C@H]1CC[C@@H](C(C)(C)O)CC2=C1CC[C@@H]2C
- normalized growth (locus YAL021C, strain ccr4, hits give low values): 1
- normalized growth (locus YAL026C, strain drs2, hits give low values): 0.984
- normalized growth (locus YAL030W, strain snc1, hits give low values): 0.995
- normalized growth (locus YBL061C, strain skt5, hits give low values): 0.985
- normalized growth (locus YBR009C, strain hhf1, hits give low values): 0.914
- normalized growth (locus YBR023C, strain chs3, hits give low values): 0.959
- normalized growth (locus YBR171W, strain sec66, hits give low values): 0.978
- normalized growth (locus YBR231C, strain swc5, hits give low values): 1.01
- normalized growth (locus YBR279W, strain paf1, hits give low values): 0.996
- normalized growth (locus YCL011C, strain gbp2, hits give low values): 0.982
- normalized growth (locus YCL016C, strain dcc1, hits give low values): 0.976
- normalized growth (locus YCL061C, strain MRC1, hits give low values): 0.995
- normalized growth (locus YCL069W, strain vba3, hits give low values): 0.997
- normalized growth (locus YCR088W, strain abp1, hits give low values): 0.993
- normalized growth (locus YDL005C, strain med2, hits give low values): 0.998
- normalized growth (locus YDL040C, strain nat1, hits give low values): 0.983
- normalized growth (locus YDR001C, strain nth1, hits give low values): 0.988
- normalized growth (locus YDR069C, strain doa4, hits give low values): 0.981
- normalized growth (locus YDR137W, strain rgp1, hits give low values): 0.91
- normalized growth (locus YDR159W, strain sac3, hits give low values): 0.912
- normalized growth (locus YDR195W, strain ref2): 0.822 (active)
- normalized growth (locus YDR297W, strain sur2, hits give low values): 0.988
- normalized growth (locus YDR334W, strain swr1, hits give low values): 1.01
- normalized growth (locus YDR335W, strain msn5, hits give low values): 0.992
- normalized growth (locus YDR392W, strain spt3, hits give low values): 0.552 (active)
- normalized growth (locus YEL003W, strain gim4, hits give low values): 0.984
- normalized growth (locus YEL037C, strain rad23, hits give low values): 0.994
- normalized growth (locus YEL061C, strain CIN8 (second series), hits give low values): 1
- normalized growth (locus YER015W, strain faa2, hits give low values): 1.01
- normalized growth (locus YER016W, strain bim1, hits give low values): 0.967
- normalized growth (locus YER111C, strain swi4, hits give low values): 0.984
- normalized growth (locus YER155C, strain BEM2 (second series), hits give low values): 0.927
- normalized growth (locus YFR010W, strain ubp6, hits give low values): 0.962
- normalized growth (locus YGL167C, strain pmr1, hits give low values): 0.985
- normalized growth (locus YGL173C, strain kem1, hits give low values): 0.961
- normalized growth (locus YGL227W, strain vid30, hits give low values): 0.999
- normalized growth (locus YGL240W, strain doc1, hits give low values): 0.934
- normalized growth (locus YGL253W, strain hxk2, hits give low values): 1
- normalized growth (locus YHR013C, strain ard1, hits give low values): 0.999
- normalized growth (locus YHR027C, strain rpn1, hits give low values): 0.994
- normalized growth (locus YHR030C, strain SLT2, hits give low values): 0.819 (active)
- normalized growth (locus YHR079C, strain IRE1, hits give low values): 0.767 (active)
- normalized growth (locus YHR142W, strain chs7, hits give low values): 0.884
- normalized growth (locus YJL092W, strain hpr5, hits give low values): 0.995
- normalized growth (locus YJL095W, strain BCK1 (second series), hits give low values): 0.99
- normalized growth (locus YJL095W, strain BCK1, hits give low values): 0.9
- normalized growth (locus YJL115W, strain asf1, hits give low values): 0.994
- normalized growth (locus YJL129C, strain trk1, hits give low values): 0.983
- normalized growth (locus YJL154C, strain vps35, hits give low values): 0.992
- normalized growth (locus YJL164C, strain tpk1, hits give low values): 0.965
- normalized growth (locus YJL166W, strain qcr8, hits give low values): 0.948
- normalized growth (locus YJL187C, strain SWE1, hits give low values): 0.987
- normalized growth (locus YJR066W, strain TOR1, hits give low values): 0.92
- normalized growth (locus YKL160W, strain elf1, hits give low values): 0.979
- normalized growth (locus YKR026C, strain gcn3, hits give low values): 0.97
- normalized growth (locus YKR091W, strain srl3, hits give low values): 0.993
- normalized growth (locus YLL001W, strain dnm1, hits give low values): 0.991
- normalized growth (locus YLL026W, hits give low values): 0.978
- normalized growth (locus YLL041C, strain sdh2, hits give low values): 0.993
- normalized growth (locus YLR027C, strain aat2, hits give low values): 0.979
- normalized growth (locus YLR113W, strain HOG1, hits give low values): 0.764 (active)
- normalized growth (locus YLR221C, strain rsa3, hits give low values): 0.924
- normalized growth (locus YLR258W, strain gsy2, hits give low values): 0.971
- normalized growth (locus YLR262C, strain YPT6 (second series), hits give low values): 0.841 (active)
- normalized growth (locus YLR320W, strain mms22, hits give low values): 0.896
- normalized growth (locus YLR342W, strain FKS1, hits give low values): 0.989
- normalized growth (locus YLR357W, strain rsc2, hits give low values): 0.893
- normalized growth (locus YLR370C, strain arc18, hits give low values): 0.987
- normalized growth (locus YLR384C, strain iki3, hits give low values): 0.995
- normalized growth (locus YML120C, strain ndi1, hits give low values): 0.972
- normalized growth (locus YMR058W, strain fet3, hits give low values): 0.993
- normalized growth (locus YMR125W, strain sto1, hits give low values): 0.977
- normalized growth (locus YMR129W, hits give low values): 0.986
- normalized growth (locus YMR205C, strain PFK2, hits give low values): 0.896
- normalized growth (locus YMR231W, strain pep5, hits give low values): 0.999
- normalized growth (locus YNL071W, strain lat1, hits give low values): 0.952
- normalized growth (locus YNL183C, strain NPR1, hits give low values): 0.869
- normalized growth (locus YNL209W, strain ssb2, hits give low values): 0.995
- normalized growth (locus YNL248C, strain rpa49, hits give low values): 0.983
- normalized growth (locus YNL322C, strain KRE1 (second series), hits give low values): 0.987
- normalized growth (locus YNR049C, strain mso1, hits give low values): 0.995
- normalized growth (locus YOR001W, strain rrp6, hits give low values): 0.958
- normalized growth (locus YOR070C, strain gyp1, hits give low values): 0.978
- normalized growth (locus YOR080W, strain dia2, hits give low values): 1
- normalized growth (locus YOR083W, strain WHI5, hits give low values): 0.975
- normalized growth (locus YOR106W, strain vam3, hits give low values): 0.972
- normalized growth (locus YOR231W, strain MKK1, hits give low values): 0.849 (active)
- normalized growth (locus YOR265W, strain rbl2, hits give low values): 0.983
- normalized growth (locus YOR270C, strain vph1, hits give low values): 0.97
- normalized growth (locus YOR290C, strain snf2, hits give low values): 0.925
- normalized growth (locus YPL051W, strain arl3, hits give low values): 0.979
- normalized growth (locus YPL078C, strain atp4, hits give low values): 0.986
- normalized growth (locus YPL106C, strain sse1, hits give low values): 0.889
- normalized growth (locus YPL240C, strain hsp82, hits give low values): 1.01
- normalized growth (locus YPL256C, strain CLN2, hits give low values): 0.796 (active)
